# Data as given in ChEMBL document CHEMBL1157539, “Thousands of chemical starting points for antimalarial lead identification” (Nature, 2010).
# Experiments:
# Type in all cases: functional
# [1] = tested on: Plasmodium falciparum; assay: GSK_TCMDC: Inhibition of Plasmodium falciparum 3D7 in whole red blood cells, using parasite LDH activity as an index of growth. Test compounds present at 2uM
# [2] = tested on: Plasmodium falciparum; assay: GSK_TCMDC: Inhibition of Plasmodium falciparum Dd2 in whole red blood cells, using parasite LDH activity as an index of growth. Test compounds present at 2uM
# [3] = tested on: HepG2; assay: GSK_TCMDC: Percent inhibition of human HepG2 cell line. Test compounds present at 10uM.
SMILES,Inhibition [1] [%],Inhibition [2] [%],Inhibition [3] [%]
COc1ccc2nccc([C@@H](O)CN3CCC(NC(=O)C(c4cc5ccccc5o4)N4CCN(c5ccccc5OC)CC4)CC3)c2c1 (stereo not given in full),99,83,14
O=C(Nc1cc(Cl)c(Cl)cc1NC(=O)c1cccc(-c2ccccc2)c1O)c1cccc(-c2ccccc2)c1O,100,100,79
O=C(Nc1ccc(Cl)cc1)Nc1ccc(OCC(O)CN2CCCCC2)cc1 (stereo not given),83,13,18
O=C(/C=C/c1ccc(Cl)c(Cl)c1)NC1CCC(CN2CCC(c3nc4ccccc4s3)CC2)CC1 (stereo not given),87,32,50
N=C(N)c1ccc(C=Cc2ccc(C(=N)N)cc2O)cc1.O=S(=O)(O)CCO,92,80,10
Cc1cc(-c2ccc(CNC3Cc4ccccc4C3)cc2)ccc1S(=O)(=O)NCCN1CCCC1.O=C(O)C(F)(F)F,100,73,99
Cc1ccc2[nH]c3c(NCCN(C)C)ncnc3c2c1,99,5,9
O=C(NC1CCCCN(Cc2ccccc2O)C1)c1cccc(Cl)c1.O=C(O)C(F)(F)F (stereo not given),86,30,15
C=C(C)CSc1nc2c(c(=O)n1Cc1ccco1)C1(CCCCC1)Cc1ccccc1-2,97,68,2
Cc1cnc(C(=O)Nc2ccc3c(c2)CCCN(Cc2c[nH]c4cnccc24)C3)cn1.O=CO,92,20,0
